# The supplement of paper PMC8728848
# The sample as a whole holds a higher share of the strongest signals than the screen did.
# B1: SialidaseA (Arthrobacter ureafaciens) (protein)
# chain: MRSNSTSAPSLVRRAATGVLTCAVSIGLLAGLGLPAQAAPTPPNSPTLPPGSFSETNLAADRTAANFFYRIPALTYLGNDVVLAAWDGRPGSAADAPNPNSIVQRRSTDGGKTWGPVQVIAAGHVADASGPRYGYSDPSYIYDAEANKVFAFFVYSKDQGFGGSQFGNDDADRNVISSAVIESSDAGVTWSQPRLITSVTKPGTSKTNPAAGDVRSNFASSGEGIQLKYGPHKGRLIQQYAGDVRQADGSNKIQAYSVYSDDHGVTWHKGANVGDRMDENKTVELSDGRVLLNSRDNANRGYRKVAVSTDGGATYGPVSQDTELPDPANNGAIARMFPNAAQGSADAKKLIFTNANSKTGRENVSARVSCDDGETWPGVRTIRSGFSAYSTVTRLADGKFGVLYEGNYTDNMPFATFDDAWLNYVCAPLAVPAVNIAPSATQEVPVTVTNQEATTLSGATATVYTPSGWSATTVPVPDVAPGASVTVTVALTAPADASGPRSLNAAFTTADGRVSQFTFTATTPVAPQVGLTITGSAPARDVAANPYQAGDVLGYTLNVKSTANVAANSVPLTGTFDSGFLPPAAPNCRYNNLAAGASYNCTTAKHTITAADMERGYFVPEATFSITSTTTPSLTKTVQFTGAAVALRDGLISADISGARTDVGRDLATRPYAAGELVPYAFTVKNTSPFVEQVVPTAGNFSPFLPAGAGNCRYLSLPAGQSYECATPRHAVTAEEVEQGFFVPDTTWEVSAAGQSTRTYRINGGEVDLLVRDAALSATVVAEWKDADGDRFASAGDPVTFTYTVGNAGNVALTGLEAPDAGISLPFLAPGDTATATREHVLTAADVAGGSLAASAFEATARNGSKEVTATAEGQPLELKVQPAQPSKEPELTVQDLEDQTPPFDLGTAFKYRTGQKVSLAGLEYGQWYYVYLNKTGYRLGWMFPTTGDTVEFILPPEVRNGRDDVVVLDKDGRRVSFDRLQVTPKGEKI
# Columns and labels:
# Assay in all cases: glycan array binding signal (z-score within array); higher = stronger binding
# Conditions in all cases: glycan notation: IUPAC condensed, linker removed
# [1] = biological target: Man(a1-3)[Man(a1-6)]Man(a1-6)[Man(a1-3)]Man(b1-4)GlcNAc(b1-4)GlcNAc
# In short: (§1)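 Glycan array data were curated from 3228 arrays in the Consortium for Functional Glycomics database and kept only where the protein sequence was available. Glycan names were converted to IUPAC-condensed notation, and columns mapping to the same glycan were averaged. The binding signal is a within-array Z-score, averaged across arrays of the same protein sequence at different concentrations or buffers and across linkers. Negative Z-scores can be read as non-binding.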
# [2] = biological target: Neu5Ac(a2-3)Gal(b1-3)GlcNAc(b1-3)GalNAc
# In short: as §1
# [3] = biological target: Neu5Ac(a2-3)Gal(b1-4)GlcNAc(b1-2)Man(a1-3)[Neu5Ac(a2-3)Gal(b1-4)GlcNAc(b1-2)Man(a1-6)]Man(b1-4)GlcNAc(b1-4)GlcNAc
# In short: as §1
# [4] = biological target: Neu5Ac(a2-3)Gal(b1-4)GlcNAc(b1-2)Man(a1-3)[Neu5Ac(a2-3)Gal(b1-4)GlcNAc(b1-2)Man(a1-6)]Man(b1-4)GlcNAc(b1-4)[Fuc(a1-6)]GlcNAc
# In short: as §1
# [5] = biological target: Neu5Ac(a2-3)Gal(b1-4)GlcNAc(b1-3)Gal(b1-4)GlcNAc(b1-2)Man(a1-3)[Neu5Ac(a2-3)Gal(b1-4)GlcNAc(b1-3)Gal(b1-4)GlcNAc(b1-2)Man(a1-6)]Man(b1-4)GlcNAc(b1-4)GlcNAc
# In short: as §1
# [6] = biological target: Neu5Ac(a2-3)Gal(b1-4)GlcNAc(b1-3)Gal(b1-4)GlcNAc(b1-3)GalNAc
# In short: as §1
# [7] = biological target: Neu5Ac(a2-3)Gal(b1-4)GlcNAc(b1-3)[Neu5Ac(a2-3)Gal(b1-4)GlcNAc(b1-6)]GalNAc
# In short: as §1
# [8] = biological target: Neu5Ac(a2-3)Gal(b1-4)[Fuc(a1-3)]GlcNAc(b1-3)Gal(b1-4)GlcNAc
# In short: as §1
# [9] = biological target: Neu5Ac(a2-3)Gal(b1-4)[Fuc(a1-3)]GlcNAc(b1-3)GalNAc
# In short: as §1
# [10] = biological target: Neu5Ac(a2-3)[GalNAc(b1-4)]Gal(b1-4)GlcNAc
# In short: as §1
# [11] = biological target: Neu5Ac(a2-6)Gal(b1-4)GlcNAc(b1-2)Man(a1-3)Man(b1-4)GlcNAc(b1-4)GlcNAc
# In short: as §1
# [12] = biological target: Neu5Ac(a2-6)Gal(b1-4)GlcNAc(b1-2)Man(a1-3)[Man(a1-6)]Man(b1-4)GlcNAc(b1-4)GlcNAc
# In short: as §1
# [13] = biological target: Neu5Ac(a2-6)Gal(b1-4)GlcNAc(b1-2)Man(a1-3)[Neu5Ac(a2-3)Gal(b1-4)GlcNAc(b1-2)Man(a1-6)]Man(b1-4)GlcNAc(b1-4)GlcNAc
# In short: as §1
# [14] = biological target: Neu5Ac(a2-6)Gal(b1-4)GlcNAc(b1-2)Man(a1-3)[Neu5Ac(a2-6)Gal(b1-4)GlcNAc(b1-2)Man(a1-6)]Man(b1-4)GlcNAc(b1-4)[Fuc(a1-6)]GlcNAc
# In short: as §1
# [15] = biological target: Neu5Ac(a2-6)Gal(b1-4)GlcNAc(b1-2)Man(a1-6)Man(b1-4)GlcNAc(b1-4)GlcNAc
# In short: as §1
# [16] = biological target: Neu5Ac(a2-6)Gal(b1-4)GlcNAc(b1-2)Man(a1-6)[Gal(b1-4)GlcNAc(b1-2)Man(a1-3)]Man(b1-4)GlcNAc(b1-4)GlcNAc
# In short: as §1
# [17] = biological target: Neu5Ac(a2-6)Gal(b1-4)GlcNAc(b1-2)Man(a1-6)[GlcNAc(b1-2)Man(a1-3)]Man(b1-4)GlcNAc(b1-4)GlcNAc
# In short: as §1
# [18] = biological target: Neu5Ac(a2-6)Gal(b1-4)GlcNAc(b1-2)Man(a1-6)[Man(a1-3)]Man(b1-4)GlcNAc(b1-4)GlcNAc
# In short: as §1
# [19] = biological target: Neu5Ac(a2-6)Gal(b1-4)GlcNAc(b1-3)Gal(b1-4)GlcNAc(b1-3)[Neu5Ac(a2-6)Gal(b1-4)GlcNAc(b1-3)Gal(b1-4)GlcNAc(b1-6)]GalNAc
# In short: as §1
# [20] = biological target: Neu5Ac(a2-6)Gal(b1-4)GlcNAc(b1-3)Gal(b1-4)[Fuc(a1-3)]GlcNAc(b1-3)Gal(b1-4)[Fuc(a1-3)]GlcNAc
# In short: as §1
# [21] = biological target: Neu5Ac(a2-6)Gal(b1-4)GlcNAc(b1-3)[Neu5Ac(a2-6)Gal(b1-4)GlcNAc(b1-6)]GalNAc
# In short: as §1
# [22] = biological target: Neu5Ac(a2-6)Gal(b1-4)GlcNAc(b1-6)GalNAc
# In short: as §1
# [23] = biological target: Neu5Ac(a2-6)GlcNAc(b1-4)GlcNAc(b1-4)GlcNAc
# In short: as §1
# [24] = biological target: Neu5Ac(a2-8)Neu5Ac(a2-3)[Gal(b1-3)GalNAc(b1-4)]Gal(b1-4)Glc
# In short: as §1
# [25] = biological target: Neu5Gc(a2-3)Gal(b1-4)GlcNAc(b1-3)Gal(b1-4)GlcNAc(b1-2)Man(a1-3)[Neu5Gc(a2-3)Gal(b1-4)GlcNAc(b1-3)Gal(b1-4)GlcNAc(b1-2)Man(a1-6)]Man(b1-4)GlcNAc(b1-4)GlcNAc
# In short: as §1
binder,measurement,setting,value
B1,glycan array binding signal (z-score),[1],-0.278
same,glycan array binding signal (z-score),[2],-0.321
same,glycan array binding signal (z-score),[3],-0.915
same,glycan array binding signal (z-score),[4],3.28
same,glycan array binding signal (z-score),[5],0.256
same,glycan array binding signal (z-score),[6],-0.013
same,glycan array binding signal (z-score),[7],1.16
same,glycan array binding signal (z-score),[8],2.56
same,glycan array binding signal (z-score),[9],1.91
same,glycan array binding signal (z-score),[10],0.486
same,glycan array binding signal (z-score),[11],3.4
same,glycan array binding signal (z-score),[12],3.4
same,glycan array binding signal (z-score),[13],2.86
same,glycan array binding signal (z-score),[14],3.44
same,glycan array binding signal (z-score),[15],3.28
same,glycan array binding signal (z-score),[16],3.95
same,glycan array binding signal (z-score),[17],3.32
same,glycan array binding signal (z-score),[18],3.29
same,glycan array binding signal (z-score),[19],3.49
same,glycan array binding signal (z-score),[20],3.65
same,glycan array binding signal (z-score),[21],3.9
same,glycan array binding signal (z-score),[22],-0.534
same,glycan array binding signal (z-score),[23],-0.274
same,glycan array binding signal (z-score),[24],-0.131
same,glycan array binding signal (z-score),[25],1.3
